Reference: PubChem BioAssay AID1825 (The Scripps Research Institute Molecular Screening Center, 2009)
Screen size: about 290,000 compounds; about 2,300 (0.79%) were called active. Cut-off read from the data, not from the text of the source: active = inhibition above about 22%; inactive = the rest. The list comes from a sample in which actives are over-represented; it also holds similar structures and randomly drawn compounds.

Assay: IEC-6 cell viability reduction – luminescence, cytotoxicity control for KLF5 inhibitor project, primary screen (AID 1825);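 note: 0% = plate median of test compound wells and 100% = cytotoxic reference compound wells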
Conditions: IEC-6 cytotoxicity, at 5 µM, stronger effect = higher value
With `O=S(=O)(c1ccc(Br)cc1)n1ccc2ccccc21` the inhibition was 3.2% (inactive).
With `Cc1cc(C(=O)N/N=C\C(Br)=C\c2ccccc2)c(C)o1` the inhibition was 11.7% (inactive).
With `COc1ccc(Cl)cc1NC(=O)CN(C)Cc1ccc(OC)c(OC)c1` the inhibition was 5.1% (inactive).
In the case of `O=C(Nc1ccccc1Cl)/C(Cl)=C(\Cl)S(=O)c1ccccc1` (stereo not given), the inhibition is reported as 96.8% (active).
For `CCOC(=O)c1cnc(-n2nc(C)cc2C)nc1Nc1cccc(C(C)=O)c1`, the inhibition was 1.3% (inactive).
For `CC(NC(=O)COc1cccnc1[N+](=O)[O-])c1ccc(Cl)cc1Cl` (stereo not given), the inhibition was -1.6% (inactive).
In the case of `CCOC(=O)CNc1nc(Cl)nc(Nc2ccc(OC)cc2OC)n1`, the inhibition is reported as 6.5% (inactive).
In the case of `CC(C)[C@@H]1COC(c2cccc(C3=N[C@H](C(C)C)CO3)c2)=N1`, the inhibition is reported as 2.1% (inactive).
With `CCCC1=Nc2cc(C(=O)NCc3ccco3)ccc2Sc2ccccc21` the inhibition was 62.9% (active).
With `CCOC(=O)c1c(C)[nH]c(C)c1S(=O)(=O)N(C)CC(=O)Nc1ccccc1C` the inhibition was -0.8% (inactive).
For `CCOc1ccccc1NC(=S)NC(=O)CCc1ccccc1`, the inhibition was -2.9% (inactive).
With `COc1ccccc1-c1nnc(SCC(=O)Nc2ccccc2)o1` the inhibition was -0.6% (inactive).
For `CCn1ccnc1CN(C)C(=O)c1cc(COc2ccc(Cl)cc2OC)on1`, the inhibition was 1.4% (inactive).
For `Cn1nccc1C(=O)NC1CCCc2c1cnn2-c1ccc(F)cc1F` (stereo not given), the inhibition was 31% (active).
With `COc1cccc(C(=O)Nc2ccc(N3CCCC3)cc2)c1` the inhibition was 24.2% (active).
In the case of `CCOC(=O)/C=C/C(=O)OCC(=O)NC(c1ccccc1)c1ccccc1`, the inhibition is reported as 50.9% (active).
In the case of `COc1ccc(C)cc1-n1nnnc1SCc1nc2ccccc2c(=O)[nH]1`, the inhibition is reported as 3.2% (inactive).
In the case of `CCCCN(CCCC)CCCNC(=O)CN1C(=O)COc2ccc(S(=O)(=O)N3CCC(C)CC3)cc21`, the inhibition is reported as 7.2% (inactive).
For `COc1ccccc1CCNS(=O)(=O)c1cn(C)nc1C`, the inhibition was -1.7% (inactive).
In the case of `O=c1oc2ccccc2cc1-c1cn(-c2ccccc2)c(=S)[nH]1`, the inhibition is reported as 30.6% (active).
In the case of `COc1ccc(/C=N/Nc2nc3ccccc3c(=O)[nH]2)cc1`, the inhibition is reported as 1.1% (inactive).
With `Cc1ccc(CNC(=O)C2CC(c3ccccc3[N+](=O)[O-])=NO2)o1` (stereo not given) the inhibition was 4.8% (inactive).
In the case of `Cc1ccccc1NC(=O)c1ccccc1NS(=O)(=O)c1cccc2cccnc12`, the inhibition is reported as -2.7% (inactive).
In the case of `Cc1cccc(CNS(=O)(=O)c2ccc(-c3cnc(C4CC4)o3)cc2)c1`, the inhibition is reported as 4.4% (inactive).
In the case of `CCN(C(=O)C1CCCN(c2nc(-c3ccc(OC)cc3)no2)C1)c1ccc(OC)cc1` (stereo not given), the inhibition is reported as -1.6% (inactive).
For `O=[N+]([O-])c1ccccc1S(=O)(=O)Nc1cccc2cccnc12`, the inhibition was 55.6% (active).
With `Cc1ccc(-c2nn(-c3ccccc3)cc2/C=C2\SC(=S)N(CCCCCC(=O)O)C2=O)o1` the inhibition was -8.8% (inactive).
With `O=C(CN1C(=O)C2C3C=CC(C3)C2C1=O)NCC1COc2ccccc2O1` (stereo not given) the inhibition was -0.7% (inactive).
With `CCCC1=Nc2cc(C(=O)NCCN3CCCC3)ccc2Sc2ccccc21` the inhibition was -2.7% (inactive).
With `Cc1ccc(-n2ncc3c2CC(C)(C)CC3NC(=O)Cc2c(C)noc2C)cc1` (stereo not given) the inhibition was 4% (inactive).
